Broadly, the inhibition is the drop in the measured response relative to a control, in per cent.

Each structure is given as a SMILES string. Records with an inconclusive call do not appear. Active and inactive are the calls of the source. Unless noted, the rule behind the calls is not given here.

The values that follow come from PubChem BioAssay.

Test [1] is described as follows: rapamycin-like changes in RPL19A-GFP expression – cell-based, S. cerevisiae, multiplex flow cytometry, primary screen (AID 1862; in the data active = percent of DMSO control GFP below about 86%;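 note: lower values mimic rapamycin by blocking the RPL19A rise seen in DMSO cells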). The conditions noted are these: S. cerevisiae RPL19A-GFP strain, flow cytometry fluorescence, 3 h; at 10 µM; stronger effect = lower value. (In general: In flow cytometry, cells or beads pass a laser one at a time.)
Test [2] can be described thus: TOR pathway GLN3 branch reporter MEP2-GFP changes – S. cerevisiae, multiplex flow cytometry, primary screen (AID 1867;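 active = GFP response, as percent of the DMSO control, above the screen-wide mean plus 3 SD, about 139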;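 note: median GFP channel fluorescence of barcode-gated MEP2-GFP cells measured by flow cytometry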). The note with it: S. cerevisiae MEP2-GFP strain, 3 h, at 10 µM, stronger effect = higher value.
A short description of test [3]: TOR pathway RTG branch CIT2 reporter changes – S. cerevisiae, GFP fusion, multiplex flow cytometry, primary screen (AID 1870;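 active = percent response above a set limit, the screen-wide mean plus 3 SD, cut at about 130% in these data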;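 note: barcoded CIT2-GFP strain pooled with four other GFP strains with rapamycin as positive control; median GFP fluorescence per well over plate mean of DMSO wells so 100% = DMSO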). The note with it: S. cerevisiae CIT2-GFP expression, 3 h, at 10 µM, stronger effect = higher value.
Test [4] in a line: TOR pathway LAP4-GFP level changes – S. cerevisiae, multiplex flow cytometry, primary screen (AID 1873;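 active = GFP signal, as percent of the solvent control, above the screen mean plus 3 SD, about 149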). The note with it: S. cerevisiae LAP4-GFP expression, 3 h, at 10 µM, stronger effect = higher value.
Test [5] is described as follows: yeast AGP1-GFP level changes, GLN3 branch – cell-based, multiplex flow cytometry, S. cerevisiae, primary screen (AID 1887;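 active = GFP signal above the screen-wide mean plus 3 SD, that is over about 124.5% of the solvent control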;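 note: AGP1-GFP fusion strain of S. cerevisiae within a five-strain barcoded multiplex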). The note with it: 3 h, at 10 µM, stronger effect = higher value.
A short description of test [6]: reduced mouse 2C T cell binding to pMHC/ICAM-1 vesicles – MLPCN validation set, flow cytometry, LFA-1/ICAM-1 modulator project, pilot screen (AID 2523;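 active = response below a set limit, under 55% cells CD8-positive and vesicle-bound, and CD8 cells' 90th-percentile brightness under 279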;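 for vesicle binding response: mean PE anti-B7-1 fluorescence of CD8+ cells relative to row control; 100% = QL9-loaded vesicles with DMSO vehicle in the same plate row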). The conditions noted are these: 2C mouse CD8+ T cells, at 7 µM, stronger effect = lower value; double positive events: measured here: CD8+/vesicle+ event percentage.
Test [7] deals with Integrin beta-1 (Homo sapiens) + Integrin alpha-4 (Homo sapiens) (UniProt P13612+P05556). Briefly: alpha4beta1 integrin LIBS antibody binding reduction – U937 cells, HUTS-21 mAb, flow cytometry, validation set, VLA-4 allosteric modulator project, pilot screen (AID 2674;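 active = inhibition above 50%, about 3 SD of the validation set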;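 note: antibody binding induced by the VLA-4 ligand LDV present at three times its Kd; 0% = LDV ligand with antibody and no compound and 100% = antibody without LDV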). The conditions noted are these: HUTS-21 LIBS mAb binding, at 6.7 µM, stronger effect = higher value.
Chain of Integrin beta-1 (Homo sapiens) + Integrin alpha-4 (Homo sapiens) (P05556 whole entry, looked up): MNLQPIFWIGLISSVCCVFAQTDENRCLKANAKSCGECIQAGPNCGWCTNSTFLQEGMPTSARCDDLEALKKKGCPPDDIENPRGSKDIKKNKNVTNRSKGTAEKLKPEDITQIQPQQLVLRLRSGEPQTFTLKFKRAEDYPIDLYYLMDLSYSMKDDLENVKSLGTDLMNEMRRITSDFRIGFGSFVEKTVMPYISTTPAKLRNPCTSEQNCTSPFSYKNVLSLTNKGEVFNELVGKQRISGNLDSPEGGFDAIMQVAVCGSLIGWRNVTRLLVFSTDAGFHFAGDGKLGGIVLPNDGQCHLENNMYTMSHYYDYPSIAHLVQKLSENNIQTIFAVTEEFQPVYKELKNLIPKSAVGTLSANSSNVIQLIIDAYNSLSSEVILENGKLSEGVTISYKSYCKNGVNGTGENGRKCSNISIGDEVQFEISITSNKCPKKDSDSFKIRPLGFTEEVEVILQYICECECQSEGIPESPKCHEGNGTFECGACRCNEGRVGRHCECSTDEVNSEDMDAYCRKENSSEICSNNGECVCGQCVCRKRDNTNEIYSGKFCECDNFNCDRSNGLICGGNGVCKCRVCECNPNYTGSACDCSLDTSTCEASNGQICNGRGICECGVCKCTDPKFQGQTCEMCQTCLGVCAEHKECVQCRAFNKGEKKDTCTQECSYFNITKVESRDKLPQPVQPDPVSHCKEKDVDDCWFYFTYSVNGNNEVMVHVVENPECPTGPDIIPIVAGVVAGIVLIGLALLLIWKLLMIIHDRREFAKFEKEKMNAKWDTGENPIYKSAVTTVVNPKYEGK
Chain of Integrin beta-1 (Homo sapiens) + Integrin alpha-4 (Homo sapiens) (P13612 whole entry, looked up): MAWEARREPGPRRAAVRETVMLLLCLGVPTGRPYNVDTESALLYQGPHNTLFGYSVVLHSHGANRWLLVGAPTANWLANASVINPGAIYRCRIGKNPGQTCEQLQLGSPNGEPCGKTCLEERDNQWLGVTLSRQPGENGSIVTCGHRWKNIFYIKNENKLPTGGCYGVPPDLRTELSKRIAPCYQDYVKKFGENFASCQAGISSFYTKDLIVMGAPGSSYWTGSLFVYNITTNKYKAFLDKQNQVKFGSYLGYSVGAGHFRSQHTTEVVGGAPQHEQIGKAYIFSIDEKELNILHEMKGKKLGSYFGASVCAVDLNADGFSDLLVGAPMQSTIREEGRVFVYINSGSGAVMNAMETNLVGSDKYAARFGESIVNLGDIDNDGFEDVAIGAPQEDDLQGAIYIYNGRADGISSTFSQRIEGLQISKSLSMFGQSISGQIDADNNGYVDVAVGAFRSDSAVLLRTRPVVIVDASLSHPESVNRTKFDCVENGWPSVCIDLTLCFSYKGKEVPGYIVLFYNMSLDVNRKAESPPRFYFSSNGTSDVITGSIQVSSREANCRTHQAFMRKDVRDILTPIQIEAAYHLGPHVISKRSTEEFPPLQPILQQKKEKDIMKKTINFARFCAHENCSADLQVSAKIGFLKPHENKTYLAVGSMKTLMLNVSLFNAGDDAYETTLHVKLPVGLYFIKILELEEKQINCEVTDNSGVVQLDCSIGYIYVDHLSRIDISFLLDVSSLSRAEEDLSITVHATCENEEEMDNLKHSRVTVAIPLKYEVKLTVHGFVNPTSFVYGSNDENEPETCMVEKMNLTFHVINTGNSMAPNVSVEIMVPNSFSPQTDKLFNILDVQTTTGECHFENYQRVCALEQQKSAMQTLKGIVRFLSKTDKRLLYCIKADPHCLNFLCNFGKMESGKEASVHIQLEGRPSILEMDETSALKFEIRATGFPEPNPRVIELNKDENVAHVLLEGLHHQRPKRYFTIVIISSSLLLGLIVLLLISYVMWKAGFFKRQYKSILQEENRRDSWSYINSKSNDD
Test [8] can be described thus: calorie-restriction mimetic ROS inhibitors, yeast – validation compound set, pilot screen (AID 2706;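 active = superoxide response below 65% of plate, a cut near 3 SD across the whole screen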;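 note: yeast exposed to compound for one week at 30 degrees C before staining; 100% = mean of all compound wells on the same plate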). The note with it: S. cerevisiae aging, superoxide DHE fluorescence; at 10 µM; stronger effect = lower value.
Test [9] deals with Beta-adrenergic receptor kinase 1 (Homo sapiens) (UniProt P25098). Briefly: GRK2 binders displacing RNA aptamer, biochemical, validation, human GRK2, bead flow cytometry (AID 488806;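 active = aptamer binding inhibition above 30%, about 3 SD of noise from non-fluorescent compounds; inactive = inhibition at or below 30%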). The conditions noted are these: bead-bound GRK2, FAM-aptamer displacement, at 10 µM, stronger effect = higher value.
Chain of Beta-adrenergic receptor kinase 1 (Homo sapiens) (P25098 whole entry, looked up): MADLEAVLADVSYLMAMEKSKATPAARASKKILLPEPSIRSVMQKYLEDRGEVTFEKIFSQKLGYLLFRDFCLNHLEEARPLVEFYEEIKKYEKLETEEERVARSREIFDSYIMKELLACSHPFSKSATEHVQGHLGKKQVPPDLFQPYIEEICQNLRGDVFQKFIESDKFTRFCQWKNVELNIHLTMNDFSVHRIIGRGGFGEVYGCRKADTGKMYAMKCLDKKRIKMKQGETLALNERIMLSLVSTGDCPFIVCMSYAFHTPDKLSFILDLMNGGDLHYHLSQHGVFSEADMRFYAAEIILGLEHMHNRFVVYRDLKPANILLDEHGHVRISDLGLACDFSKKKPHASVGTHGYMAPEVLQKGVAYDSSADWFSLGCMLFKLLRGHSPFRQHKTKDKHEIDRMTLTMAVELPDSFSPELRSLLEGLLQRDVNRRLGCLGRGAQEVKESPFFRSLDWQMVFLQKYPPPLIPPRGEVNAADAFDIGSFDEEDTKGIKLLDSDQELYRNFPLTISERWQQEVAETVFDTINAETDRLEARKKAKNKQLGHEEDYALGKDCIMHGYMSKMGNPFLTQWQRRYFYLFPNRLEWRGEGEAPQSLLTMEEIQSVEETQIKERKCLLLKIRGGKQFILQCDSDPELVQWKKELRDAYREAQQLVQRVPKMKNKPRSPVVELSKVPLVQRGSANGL
Test [10] deals with Beta-2 adrenergic receptor (Homo sapiens) (UniProt P07550). Briefly: agonist-induced loss of surface beta2AR – cell-based, FAP fluorogen, flow cytometry, validation set, pilot screen (AID 504459;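 active = percent response above 42, roughly 3 SD of non-fluorescent test compounds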;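 note: agonist-driven loss of surface beta2AR via internalization measured by FAP dye flow cytometry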). The note with it: Am2.2-beta2AR cells, at 10 µM, stronger effect = higher value.
Chain of Beta-2 adrenergic receptor (Homo sapiens) (P07550 whole entry, looked up): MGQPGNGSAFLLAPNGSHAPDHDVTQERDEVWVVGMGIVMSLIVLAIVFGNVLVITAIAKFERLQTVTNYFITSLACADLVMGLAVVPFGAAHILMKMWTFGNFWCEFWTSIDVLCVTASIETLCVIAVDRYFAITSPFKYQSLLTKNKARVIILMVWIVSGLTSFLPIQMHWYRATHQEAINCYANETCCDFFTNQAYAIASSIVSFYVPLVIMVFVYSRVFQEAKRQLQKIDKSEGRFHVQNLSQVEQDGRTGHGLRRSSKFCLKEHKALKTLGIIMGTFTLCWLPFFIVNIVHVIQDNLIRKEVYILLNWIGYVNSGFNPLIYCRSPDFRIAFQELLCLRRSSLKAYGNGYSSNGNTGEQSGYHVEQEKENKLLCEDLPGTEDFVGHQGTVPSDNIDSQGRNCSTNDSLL
Test [11] addresses AP-2 complex subunit beta (Homo sapiens) (UniProt P63010). Briefly: beta-arrestin/AP2 interaction blockers – biochemical, validation set, GST-AP2 beads, flow cytometry, pilot screen (AID 504541;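 active = inhibition above 54%, about 3 SD of non-fluorescent compounds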;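 note: AP2 carries R879A mutation and is captured from E. coli lysate; bead-bound FITC arrestin peptide fluorescence measuring arrestin peptide binding to AP2; 0% = DMSO wells and 100% = excess unlabeled arrestin peptide control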). The conditions noted are these: FITC arrestin peptide, at 10 µM, stronger effect = higher value.
A short description of test [12]: cytosolic pH regulators acting via V-ATPase – S. cerevisiae, pHLuorin, HTS validation (AID 504600; in the data active = response above about 15%;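 note: plate controls were DMSO for no effect and reference compound for full effect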). The note with it: V-ATPase proton transport, at 10 µM, stronger effect = higher value.
Test [13] has as its system anti-desmoglein-3 scFv antibody binding to human DSG3. Briefly: blockers of pathogenic pemphigus antibody–desmoglein-3 binding – biochemical, validation compound set, bead-based, flow cytometry, pilot screen (AID 588368;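 active = binding below the plate cutoff, the plate median minus 3 SD, with a reading above zero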;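 note: signal is the median channel fluorescence of bead-bound GFP antibody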). The note with it: Protein G beads, DSG3-Fc, scFv-GFP binding, at 10 µM, stronger effect = lower value.
The test system of test [14] is Botulinum neurotoxin type F light chain protease (Clostridium botulinum). Briefly: Clostridium botulinum type F light chain protease inhibitors, microsphere substrate cleavage, validation (AID 588459). The note with it: multiplex microsphere protease substrate cleavage assay, flow cytometry; at 10 µM; stronger effect = higher value.
Test [15] addresses Botulinum neurotoxin type A (Clostridium botulinum) (UniProt P0DPI0). Nature of the test: BoNT/A light chain protease inhibitors, biochemical, multiplex microsphere flow cytometry, validation set (AID 588460). The note with it: at 10 µM, stronger effect = higher value.
Test [16] concerns the target Lethal factor (Bacillus anthracis) (UniProt P15917). Nature of the test: Bacillus anthracis lethal factor inhibition, microsphere flow cytometry protease assay, validation at 10 µM (AID 588461). The note with it: multiplex microsphere protease cleavage assay, stronger effect = higher value.
The nature of test [17]: Nile Red efflux blockade in pump-expressing yeast – validation compound set, multiplex, phenotypic, pilot screen (AID 588506;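 active = efflux inhibition above 0.42, the validation set average plus 4 SD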;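 note: Nile Red retained in cells so higher fluorescence means more efflux inhibition; 0 = negative control wells and 1 = enniatin B 25 µM full block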). The note with it: S. cerevisiae pump-expressing triplex, Nile Red efflux flow cytometry; at 10 µM; stronger effect = higher value.
Test [18] has as its target ATP-binding cassette sub-family B member 6 (Homo sapiens) (UniProt Q9NP58). Nature of the test: blockers of ABCB6-driven porphyrin uptake – K562-ABCB6 cells, flow cytometry, validation set, pilot screen (AID 588550;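 active = inhibition above the screen-wide mean plus 3 SD, about 51%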;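 note: 0% = DMSO wells and 100% = benzethonium chloride 70 µM positive control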). The conditions noted are these: K562-ABCB6 porphyrin accumulation, 1 h, at 10 µM, stronger effect = higher value.
A short description of test [19]: AML differentiation inducers, ER-HoxA9 marrow cells – cell-based, GFP/MAC1 double positive, flow cytometry, validation set, primary screen (AID 588685;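 active = differentiation response of at least 50%, scaled between solvent and reference control, from cells with both markers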;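 note: compound exposure lasts four days before antibody staining and flow analysis; 0% = DMSO wells and 100% = 5 µM fulvestrant positive control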). The conditions noted are these: stronger effect = higher value.
The target in test [20] is GTPase HRas (Homo sapiens) (UniProt P01112). Nature of the test: Ras wt fluorescent GTP loading blockade – biochemical, wildtype, multiplex bead flow cytometry, dose response (AID 1335;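 active = fitted half-maximal concentration within 10 nM to 100 µM, steepness 0.5 to 2, significant signal drop, low assay interference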). The conditions noted are these: bead-based flow cytometry, Bodipy-GTP binding to GST-Ras; at 100 µM (top of the series).
Chain of GTPase HRas (Homo sapiens) (P01112 whole entry, looked up): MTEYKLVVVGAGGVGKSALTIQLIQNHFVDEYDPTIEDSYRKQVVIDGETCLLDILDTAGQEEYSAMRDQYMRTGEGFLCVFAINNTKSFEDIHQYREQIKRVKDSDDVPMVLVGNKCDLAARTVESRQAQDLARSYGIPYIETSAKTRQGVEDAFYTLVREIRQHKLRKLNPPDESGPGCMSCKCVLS

Chain of ATP-binding cassette sub-family B member 6 (Homo sapiens) (Q9NP58 whole entry, looked up): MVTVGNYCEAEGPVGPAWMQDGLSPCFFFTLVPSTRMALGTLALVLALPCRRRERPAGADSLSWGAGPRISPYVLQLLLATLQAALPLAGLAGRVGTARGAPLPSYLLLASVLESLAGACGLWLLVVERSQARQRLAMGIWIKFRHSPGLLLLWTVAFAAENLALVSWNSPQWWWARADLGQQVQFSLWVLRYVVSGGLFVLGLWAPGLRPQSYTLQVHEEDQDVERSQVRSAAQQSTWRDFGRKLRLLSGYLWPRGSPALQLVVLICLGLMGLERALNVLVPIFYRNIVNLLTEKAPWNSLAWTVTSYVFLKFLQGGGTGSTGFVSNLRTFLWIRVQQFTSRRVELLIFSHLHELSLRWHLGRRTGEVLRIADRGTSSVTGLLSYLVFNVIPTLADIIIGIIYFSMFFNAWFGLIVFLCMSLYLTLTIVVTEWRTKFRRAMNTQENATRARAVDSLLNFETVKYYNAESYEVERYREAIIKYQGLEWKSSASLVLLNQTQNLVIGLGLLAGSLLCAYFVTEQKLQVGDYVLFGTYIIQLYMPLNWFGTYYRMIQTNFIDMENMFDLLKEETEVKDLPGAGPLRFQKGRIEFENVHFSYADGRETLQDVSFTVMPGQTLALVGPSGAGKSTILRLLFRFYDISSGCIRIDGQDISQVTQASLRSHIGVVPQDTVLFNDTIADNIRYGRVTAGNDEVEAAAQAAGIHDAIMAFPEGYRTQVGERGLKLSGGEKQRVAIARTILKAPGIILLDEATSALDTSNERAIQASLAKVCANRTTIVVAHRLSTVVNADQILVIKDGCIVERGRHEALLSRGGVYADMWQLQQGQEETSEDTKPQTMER
Chain of Lethal factor (Bacillus anthracis) (P15917 whole entry, looked up): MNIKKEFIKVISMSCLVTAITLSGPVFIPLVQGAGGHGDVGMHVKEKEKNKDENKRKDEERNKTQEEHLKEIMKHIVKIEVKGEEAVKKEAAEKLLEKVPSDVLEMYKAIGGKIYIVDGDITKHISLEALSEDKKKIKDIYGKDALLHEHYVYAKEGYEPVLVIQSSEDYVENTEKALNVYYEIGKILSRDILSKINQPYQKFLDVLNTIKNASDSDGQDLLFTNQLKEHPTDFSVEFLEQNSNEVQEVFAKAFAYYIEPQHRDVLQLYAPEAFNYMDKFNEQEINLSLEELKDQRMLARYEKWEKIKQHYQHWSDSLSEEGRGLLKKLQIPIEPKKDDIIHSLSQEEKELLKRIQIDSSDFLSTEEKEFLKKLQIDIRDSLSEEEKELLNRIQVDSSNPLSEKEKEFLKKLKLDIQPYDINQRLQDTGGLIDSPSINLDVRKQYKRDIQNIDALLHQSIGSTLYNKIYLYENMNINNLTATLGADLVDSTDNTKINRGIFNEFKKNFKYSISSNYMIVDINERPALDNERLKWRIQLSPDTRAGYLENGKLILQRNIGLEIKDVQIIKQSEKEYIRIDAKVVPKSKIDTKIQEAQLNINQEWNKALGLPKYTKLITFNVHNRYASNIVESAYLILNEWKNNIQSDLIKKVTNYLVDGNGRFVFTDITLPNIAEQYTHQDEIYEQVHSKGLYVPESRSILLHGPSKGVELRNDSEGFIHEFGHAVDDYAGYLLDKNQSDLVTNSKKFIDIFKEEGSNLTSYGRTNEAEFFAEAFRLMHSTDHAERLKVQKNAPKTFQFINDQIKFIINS

With `C#C[C@]1(O)CC[C@H]2[C@@H]3CCC4=CC(=O)CC[C@]4(C)[C@H]3CC[C@@]21C`, the percent of DMSO control GFP in test [1] is 88.7% (inactive). The GFP response vs DMSO was 140% (active) in test [2] and 80.9% (inactive) in test [4]. In test [3], the percent response of DMSO control was 106% (inactive). The GFP response, % of DMSO in test [5] was 87.7% (inactive). Besides, in test [6], the double positive events is 64.1%. In test [6], the vesicle binding response was 255% (inactive). For the same compound, the inhibition in test [7] was 3.55% (inactive); in test [11] it was 14.2% (inactive); in test [14], 2.5% (inactive); in [15], -0.5% (inactive); in [16], -1.2% (inactive); in test [18], 9% (inactive). For the same compound, in test [8], the superoxide response (% of plate) is 97.8% (inactive). For the same compound, the aptamer binding inhibition in test [9] was 1% (inactive). Also, the response in [10] was -8% (inactive); in test [12], -3.36% (inactive). The binding (% of control) in test [13] was 102% (inactive). In [17], the efflux inhibition (fraction of control) was 0.3 (inactive). The differentiation response in [19] is -0.82% (inactive).
The compound `Cc1ccccc1OCCCn1cc(C(=O)O)c2ccccc21` registered a GTP binding, percent of control in [20] of 92.4%.
On the same count and under the same terms, with `O=c1[nH]c(=S)[nH]c(O)c1N=Nc1ccc(S(=O)(=O)N2CCc3ccccc32)cc1` the figure was 95.9%.
`CC12CN3CC(C)(CN(C1)C31CCOCC1)C2=O`: the percent of DMSO control GFP in [1] was 92.6% (inactive). For the same compound, the GFP response vs DMSO in test [2] was 145% (active); in [4], 90.2% (inactive). Moreover, in [3], the percent response of DMSO control is 101% (inactive). For the same compound, the GFP response, % of DMSO in [5] was 94.5% (inactive). The compound also came in with a double positive events in test [6] of 65.1%. In addition, the vesicle binding response in test [6] was 166% (inactive). In addition, the inhibition in [7] is 5.49% (inactive); in test [11] it was 40.7% (inactive); in test [14], 1.2% (inactive); in [15], 0.1% (inactive); in [16] it was -2.4% (inactive); in [18], 13% (inactive). In [8], the superoxide response (% of plate) was 90% (inactive). For the same compound, in [9], the aptamer binding inhibition is 2% (inactive). Besides, the values for the response in test [10] and in test [12] were 3.7% (inactive) and -6.81% (inactive), respectively. Also, the binding (% of control) in test [13] is 100% (inactive). Also, the efflux inhibition (fraction of control) in [17] is -0.09 (inactive). Besides, in test [19], the differentiation response was -2.46% (inactive).
With `Cc1cc(OCCCn2cc(C(=O)O)c3ccccc32)ccc1Cl`, in test [20], the GTP binding, percent of control amounted to 83.9%.
For the compound `CCN(CC)c1ccc(/C=N/c2sc3c(c2C#N)C2CCN3CC2)c(O)c1`, the GTP binding, percent of control in [20] amounted to 104%.
For the compound `O=C1C(=O)c2ccccc2-c2ccccc21`, the percent of DMSO control GFP in [1] is 73.2% (active). Besides, the GFP response vs DMSO in [2] was 126% (inactive); in test [4], 60.6% (inactive). The percent response of DMSO control in [3] is 92.9% (inactive). For the same compound, the GFP response, % of DMSO in test [5] was 36.3% (inactive). This compound displayed a double positive events in [6] of 61.3%. Moreover, in test [6], the vesicle binding response is 176% (inactive). The inhibition is -0.43% (inactive) in test [7]; 5.3% (inactive) in test [14]; 0.6% (inactive) in test [15]; -4.7% (inactive) in test [16]; -64% (inactive) in test [18]. Besides, in [8], the superoxide response (% of plate) is 83% (inactive). In addition, the aptamer binding inhibition in test [9] was 67% (active). Also, the response in test [10] was 112% (active); in [12] it was 0.26% (inactive). Further, the binding (% of control) in [13] was 98.9% (inactive). Further, the efflux inhibition (fraction of control) in test [17] was 2.06 (active). In addition, in test [19], the differentiation response is 100% (active).
